Bioassay records deposited in PubChem BioAssay by Broad Institute.
Tgondii IFNg: T. gondii growth inhibition under IFN-gamma. 69,000 tested, 3.8% active. Toxoplasma gondii growth in IFN-gamma-treated host cells; hits give low values. activity change, negative = inhibition, % (test concentration not listed); in the data active = activity change below about -70%, passing the limit was not always enough;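 also: host cells are HeLa cells infected with Toxoplasma gondii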
* = called active by the depositor; i = inactive; ! = not active in a repeat. The entries come from a sample that favours hits as a whole.

SMILES | Tgondii IFNg
CCn1c(C2CCN(Cc3cccn3-c3ncccn3)CC2)nn(C)c1=O | 7.8
CNS(=O)(=O)c1ccc(CN2CCN(Cc3cccc(F)c3)CC2)cc1 | -3.1
CCO[C@@H]1C[C@@H]2CN(C(=O)c3cscn3)CCN2C1 | 66.3
CN(C)CCO[C@H]1CN(Cc2ccco2)[C@H]2COC[C@@H]12 | 65.9
CS(=O)(=O)c1ccc(-c2ccccc2C(N)=O)cc1 | 3.2
COc1ccccc1-c1noc(CCC(=O)N2CCCC2C(F)(F)F)n1 (stereo not given) | 1.0
C=CCN(Cc1cccc(OC)c1)C(=O)c1cc(-c2cnn(C)c2C)n[nH]1 | 5.7
COc1cncc(-c2ccc(F)c(CO)c2)c1 | -2.2
Cc1nc(-c2cccc(F)c2)sc1CCNC(=O)C(=O)Nc1ccc2c(c1)OCO2 | -97.9*
CCCCCCCCCc1nc2c(=O)[nH]c3ccccc3c2o1 | 4.2
Cc1nccc(NCc2cncc3c2CCN(S(C)(=O)=O)C3)n1 | 106.2
Cn1cc(-c2cc3n(n2)CCC(=O)N3CC(=O)N2CCCC2)c2ccccc21 | 28.6
C[C@@H]1CN([C@@H](C)CO)C(=O)c2c(c3ccccc3n2C)-c2ccccc2CO[C@@H]1CN(C)S(=O)(=O)c1ccc([N+](=O)[O-])cc1 | -50.0
CC(c1ccc(-c2ccc3c(c2)OCO3)cc1)N1CCOCC1 (stereo not given) | 89.9
CCOC(=O)C1CCN(C(=O)c2oc3ccc4c(c3c2C)C(=O)CC2(CCCCC2)O4)CC1 | 325.2
COc1ccc(C(=O)NC2CCCc3c2cnn3Cc2ccccc2Cl)cc1 (stereo not given) | -80.2*
CCCc1cc(=O)oc2cc(OS(=O)(=O)c3ccc(Cl)cc3)ccc12 | -54.6
O=C(Nc1nnc(CCc2ccccc2)s1)c1ccnc(N2CCCC2)c1 | -43.7
Cc1cc(N2CCCN(Cc3ccc(Cn4cccn4)cc3)CC2)ccn1 | -9.1
CC(C)(C)C(=O)OCOP(=O)(COCCn1cnc2c(N)ncnc21)OCOC(=O)C(C)(C)C | -80.0*
CN(Cc1cccnc1)C1CCN(C(=O)c2ccsc2)C(C(=O)O)C1 (stereo not given) | 1.0
C[C@H](NC(=O)Cc1cc(F)cc(F)c1)C(=O)N[C@@H]1C(=O)N(C)c2ccccc2-c2ccccc21 | -83.1*
Oc1cccc(-c2nccn2-c2cccc(-c3ccn[nH]3)c2)c1 | -65.2
Cc1ccoc1C(=O)N1CC(=O)N(C2CCCCC2)CC(OCc2ccccc2)C1 (stereo not given) | -18.5
O=C(Nc1ccc(-c2nc(-c3ccccc3)co2)cc1)Nc1cccc(Cl)c1 | -10.7
SMILES | Tgondii IFNg
O=C(NCc1cccc(Cl)c1)c1c(O)c2cccnc2n(-c2ccccc2)c1=O | -83.1*
Cc1cc2c(cc1CN(C)Cc1c(C)noc1C)OCO2 | 12.4
CNS(=O)(=O)CCNCC1(O)CCCN(Cc2cccc(C)c2)C1=O (stereo not given) | -3.9
FC(F)(F)c1cccc(NC(=S)Nc2ccccn2)c1 | -113.3*
O=C(N1CCN(c2nc3ccccc3s2)CC1)N1c2ccccc2Sc2ccccc21 | -17.8
O=C(CN1CCCC1Cn1cccn1)Nc1nc(-c2ccc(F)cc2)cs1 (stereo not given) | -77.2*
Cc1cc2nccc(C3CCC(CNC(=O)c4cc(C(C)(C)C)nn4C)CC3)n2n1 (stereo not given) | -22.6
C[C@H](CO)N1C[C@H](C)[C@H](CN(C)S(=O)(=O)c2ccc(Cl)cc2)Oc2c(NC(=O)Nc3ccc(F)cc3)cccc2C1=O | -81.3*
C=CCc1c(C)nc(SC)nc1Nc1ccc(C(=O)O)cc1 | -6.9
COc1ccc(CNC(=O)c2nc(Nc3ccc(F)cc3)c3ccccc3n2)c(OC)c1 | 39.7
CN(C)C(=O)[C@H]1C[C@@H]2OCC[C@@H]2N(CCOCc2ccccc2)C1 | -12.6
CCO[C@H]1CC2CC1CN2C(=O)c1cccc(C#N)c1 (stereo not given in full) | 64.5
Cc1ccc(C)c(N2C(=O)CN=C2Nc2ccc(F)cc2)c1 | 10.5
COc1cc(NC(=O)c2nc(-c3cccc(F)c3)n3c2CCCCC3)cc(OC)c1OC | -105.5*
Cc1ccccc1-n1cc(-c2ccnc(NC3CCNCC3)n2)cn1 | -25.8
Cc1ccccc1OCC(=O)NCCc1sc(-c2cccc(F)c2)nc1C | 5.1
Nc1cc(N2CCN(CCCc3ccccc3)CC2)nc(N)n1 | -26.5
CN(C)S(=O)(=O)c1ccc2c(c1)cc(C(=O)NCc1ccco1)n2Cc1ccncc1 | 30.9
Oc1c(Cl)cc(Cl)c2cccnc12 | -82.9*
Cn1ccc2cc(S(=O)(=O)N3CCC(C(=O)N4CCN(c5ccccn5)CC4)CC3)ccc21 | 49.7
COC(=O)c1[nH]ncc1CN1CCN(S(=O)(=O)c2ccccc2)CC1 | 3.1
O=C(c1cc2cccnc2n(Cc2ccc(F)cc2)c1=O)N1CCN(c2cccc(Cl)c2)CC1 | -119.3*
C=CCOc1ccc2c(=O)cc(C(=O)OCC)oc2c1CCC | -2.8
COCCN1C(=O)CCc2cc(NS(=O)(=O)c3ccc(F)cc3)ccc21 | 24.2
Nc1ncnc2c1ncn2[C@H]1CC[C@@H](CO)O1 | 10.5
SMILES | Tgondii IFNg
O=C(COC(=O)c1cc2ccccc2oc1=O)c1ccc(Cl)cc1Cl | 4.4
Oc1ccc([C@H]2Oc3cc(O)cc(O)c3C[C@H]2O)cc1 | 6.9
Cc1cc(N2CCC3(CCCO3)CC2)c2ccccc2n1 | -13.3
C[C@@H]1CN(c2c(F)c(F)c3c(=O)c(C(=O)O)cn(C4CC4)c3c2F)C[C@H](C)N1 | 3.0
Cn1cc(N2C[C@@H]3CN(c4ccccn4)C[C@H]3C2=O)cn1 | -87.1*
Cc1cc(C(F)(F)F)nc(SCC(=O)NCC(C)n2nc(C)c(C)c2C)n1 (stereo not given) | 6.3
CC(C)NC(=O)CC1CC2(CCN(C(=O)COc3ccccc3)CC2)Oc2ccccc21 (stereo not given) | -51.5
Cc1cc(-c2ccnc3c2ccn3C)c(=O)[nH]c1C | -4.1
CC(=O)[C@@]1(O)CC[C@H]2[C@@H]3C[C@H](C)C4=CC(=O)CC[C@]4(C)[C@H]3CC[C@@]21C | 4.8
Clc1cccc(Cl)c1/C=C/c1ccn[nH]1 | -88.8*
Cc1ccc(-c2ncc(CN3CCN(S(=O)(=O)N4CCCC4)CC3)cn2)cc1 | 6.1
Cc1nn(CC(=O)NCCN2CCOCC2)c(=O)c2nc(-c3ccccc3)sc12 | 6.7
COc1ccccc1-c1ccc2c(c1)[C@@H]1[C@@H](CCN1C(=O)C1CCC1)[C@H](CO)N2 | -72.0*
CC1=NN(c2ccccc2)C(=O)C1(O)C1C(=O)c2ccccc2C1=O (stereo not given) | 3.3
c1ccc2c(NC3=NCCCCS3)cccc2c1 | -14.5
